Jurkat NFkB inh: inhibitors of the PMA/ionomycin-induced NF-kB reporter in Jurkat cells; PMA/ionomycin-induced NF-kB luciferase reporter, luminescence; inhibition, % at 4 µM; 330,000 compounds, 0.53% hits; in the data active means inhibition above about 50%
TRPM1 prom inh: MITF TRPM1 promoter inhibition in SK-MEL-5 cells; SK-MEL-5 TRPM1 promoter luciferase, 24 h; inhibition, % at 12.5 µM; 330,000 compounds, 0.83% hits; AID 488899;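 active means mean inhibition across replicates of 60% or more, whatever share of single replicates reaches that level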
Shn3 3UTR inh: Schnurri-3 reporter inhibition in Clone20 osteoblasts | 360,000 compounds, 0.52% hits | inhibition, % at 12.5 µM | Clone20 osteoblast Shn3 3'UTR firefly luciferase, 24 h;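 active means mean inhibition of at least 75% with every replicate also reaching 75%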
EBV LMP1 NFkB: Epstein-Barr LMP1 NF-kappaB reporter inhibition; LMP1-induced NF-kappaB luciferase reporter cells, luminescence; inhibition, % at 12.5 µM; 350,000 compounds, 0.69% hits; in the data active means inhibition above about 41%
697 NFkB inh: lowers PMA/ionomycin-induced NF-kB signal in 697 B cells | 697 B-cell NF-kB luciferase reporter, 16 h | inhibition, % at 4 µM | 330,000 compounds, 0.33% hits | AID 435022; in the data active means inhibition above about 35%
Gli-Sufu antag: blocks Gli-Sufu signaling in a luciferase reporter; Sufu-KO-LIGHT fibroblasts, Gli luciferase reporter luminescence; inhibition, % at 5 µM; 340,000 compounds, 0.74% hits; AID 588413;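 active means inhibition above about 55%, limit read from the data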
697 NFkB conf: lowers PMA/ionomycin-induced NF-kB signal in 697 B cells; shares compounds with 697 NFkB inh; 697 B-cell NF-kB luciferase, 16 h; inhibition, % at 4 µM; 2,000 compounds, 35% hits; AID 449746; in the data active means inhibition mostly above about 28%, no sharp cut-off; inactive means mostly below about 22%
Of the large screens only hits and unclear results are named; the others gave an inactive call (follow-up assays come after a bar, where shown). Sampled rows, rich in hits. Any-hit rate of the full collection: about 2.3%.

CCc1cc2c(-c3ccccc3)cc(=O)oc2cc1OC(C)C(=O)NCC1CCC(C(=O)O)CC1 (stereo not drawn)	697 NFkB inh 41.2 (no result: TRPM1 prom inh) | 697 NFkB conf inactive
C=CCN(CC=C)C(=O)C1CCN(S(=O)(=O)c2ccc(-n3cnnn3)cc2)CC1	none
CC1(C(=O)NS(=O)(=O)C2CC2)CCN(C(=O)c2ccccc2C(F)(F)F)C1 (stereo not drawn)	none (no result: Jurkat NFkB inh, TRPM1 prom inh, EBV LMP1 NFkB, 697 NFkB inh, Gli-Sufu antag)
O=C(CCCN1C(=O)/C(=C/c2ccccc2Cl)SC1=S)NNC(=O)c1ccc(Cl)cc1Cl	697 NFkB inh 59.7 | 697 NFkB conf 39.3
C#CCn1c(S(=O)(=O)Cc2ccc(F)cc2)nc(-c2ccccc2)c1-c1ccccc1	EBV LMP1 NFkB 42.6 | 697 NFkB conf inactive
CCOc1cccc2sc(=NC(=O)c3ccc(S(=O)(=O)N4CCOCC4)cc3)n(C)c12	none
O=C(CC(=O)N/N=C\c1c(Cl)cccc1Cl)NCc1ccccc1	none
O=C(NC(=O)N1CCN(C(c2ccccc2)c2ccccc2)CC1)c1ccccc1	697 NFkB inh 36.4 | 697 NFkB conf inactive
CCOC(=O)c1cc2c(nc1NC(=S)NCc1ccccc1)CCCC2	none
O=[N+]([O-])c1ccccc1NC(=S)N/N=C/c1ccc(O)c(O)c1	none | 697 NFkB conf inactive
Cc1ccc(/C=C2\SC(=S)N(CCCC(=O)Nc3cc(C)on3)C2=O)cc1	697 NFkB inh 52.5 | 697 NFkB conf 58.9
COc1cccc(OC)c1C(=O)Nc1cc(Cl)ccc1N1CCOCC1	697 NFkB inh 38.9 | 697 NFkB conf inactive
COc1ccc2c(c1)N(C(=O)CN1C(=O)C3CCCCC3C1=O)C(C)(C)C=C2C (stereo not drawn)	none
N=C1C(c2nc3ccccc3s2)=C(O)CN1C1CCCCC1	none | 697 NFkB conf inactive
O=c1c2ccccc2sc2ccc(C#CC3(O)CCCCC3)cc12	TRPM1 prom inh 93.2, Shn3 3UTR inh 88.7, EBV LMP1 NFkB 81.2, 697 NFkB inh 39.7, Gli-Sufu antag 83.0 | 697 NFkB conf inactive
O=C(/C=C/Nc1ccccc1F)c1ccc(Br)cc1	none (no result: Jurkat NFkB inh, 697 NFkB inh)
O=C(CCCN1C(=O)S/C(=C\C=C\c2ccccc2)C1=O)Nc1ccc(C(=O)O)cc1	697 NFkB inh 48.2 | 697 NFkB conf 53.2
CCCC(=O)Nc1ccc2oc(-c3ccncc3)nc2c1	none
O=C(Nc1ccc(NC(=S)NC(=O)c2ccccc2Cl)cc1)c1cccc(Cl)c1	none
Cc1ccc(C(=O)N2CCN(S(=O)(=O)c3ccccc3)CC2)s1	none
Cc1cc(C)cc(CC2CC(=O)N(c3cc(C)ccc3C)C2=O)c1 (stereo not drawn)	none
CCN1CCN(c2ccc(S(=O)(=O)N3CCCCC3)cc2NC(=O)c2ccc(F)cc2)CC1	none
C=CCn1c(O)c(C2=c3ccccc3=NC2=O)c2ccccc21	none
COc1ccc(C)cc1NS(=O)(=O)c1ccc(NC(=O)CN(c2cc([N+](=O)[O-])ccc2C)S(C)(=O)=O)cc1	697 NFkB inh 38.3 | 697 NFkB conf inactive
CNc1nc(-c2ccccn2)nnc1-c1ccccc1	none
CCN1C(=O)c2cccc3c(S(=O)(=O)N4CCC(C)CC4)ccc1c23	697 NFkB inh 41.1 | 697 NFkB conf 46.5
Cc1cc(=O)oc2cc(NC(=O)C3COc4ccccc4O3)ccc12 (stereo not drawn)	none
COC(=O)c1[nH]c2ccc(C)cc2c1NC(=O)C(C)N1CCN(C2CCCCC2)CC1 (stereo not drawn)	none
O=C(COc1ccccc1Cl)Nc1cccnc1	none
COc1ccc(OC)c(NC(=O)Nc2cccc(Cn3cccn3)c2)c1	none
CCOc1ccc(-c2cc(CCCC(=O)NCCCOC)no2)cc1	697 NFkB inh 53.2 | 697 NFkB conf 31.5
COc1ccc(-c2cc(-c3ccccc3)c(C#N)c(S(C)=O)n2)cc1 (stereo not drawn)	TRPM1 prom inh 69.6, 697 NFkB inh 37.1 | 697 NFkB conf inactive
O=C(O)c1ccc(N/N=C/c2cc3cc4c(cc3nc2Cl)OCCO4)cc1	EBV LMP1 NFkB 42.2 | 697 NFkB conf inactive
COC(=O)NC(NC(=S)Nc1ccc([N+](=O)[O-])cc1)C(Cl)(Cl)Cl (stereo not drawn)	none
CC1CCN(S(=O)(=O)c2cnc(Cl)c(Br)c2)CC1	697 NFkB inh 38.0 | 697 NFkB conf inactive
Cc1ccc(NS(=O)(=O)c2ccc(Br)s2)cc1S(=O)(=O)N1CCOCC1	697 NFkB inh 45.9 | 697 NFkB conf inactive
COCCCNc1nc2cc(OC)c(OC)cc2c2nc(-c3ccccc3)nn12	697 NFkB inh 37.2 | 697 NFkB conf inactive
CC(CCc1ccccc1)NC(=O)COC(=O)c1ccc([N+](=O)[O-])cc1 (stereo not drawn)	none
Cc1ccc(-c2cnn3c(N4CCOCC4)cc(C)nc23)cc1	none | 697 NFkB conf inactive
CC(C)c1ccc(NS(=O)(=O)c2ccc3c(c2)NC(=O)CO3)cc1	none
COc1cc(/C=C/C(=O)N2CCN(C(=O)/C=C/c3cc(OC)c(OC)c(OC)c3)CC2)cc(OC)c1OC	none
COc1ccc(-n2ncc3c(N4CCC(C(N)=O)CC4)ncnc32)cc1	697 NFkB inh 59.8 | 697 NFkB conf 45.0
Cc1nn(Cc2ccccc2Cl)c(C)c1C(=O)Nc1nnc(C2CC2)s1	none | 697 NFkB conf inactive
COc1ccc(CNc2nc3ccccc3s2)cc1OC	none
CC(=O)/C(C#N)=C1\NC(=O)C(Cc2ccc(C)c(Cl)c2)S1 (stereo not drawn)	none | 697 NFkB conf inactive
CCN(CCO)c1ccc(Nc2cc(-c3ccc(-c4ccccc4)cc3)ncn2)cc1	none (no result: Jurkat NFkB inh, TRPM1 prom inh, EBV LMP1 NFkB, 697 NFkB inh, Gli-Sufu antag)
COc1ccc(CC(=O)Nc2ccc(S(=O)(=O)N(C)C3CCN(C)CC3)cc2)cc1	none
CNC(=O)c1cc(Oc2ccc(NC(=O)Nc3ccc(Cl)c(C(F)(F)F)c3)cc2)ccn1	EBV LMP1 NFkB 68.3, 697 NFkB inh 62.5 | 697 NFkB conf 59.5
NC(=O)c1ccccc1N/C=C/C(=O)c1ccc(F)cc1	none
COc1ccc(C(=O)Cn2nc(CNc3ccc(Br)cc3)[n+]3c2CCCCC3)cc1	none
Cc1nc(SC(C)C(=O)NCC2CCCO2)c2cc(-c3ccccc3)sc2n1 (stereo not drawn)	none | 697 NFkB conf inactive
Cc1ccc(NC(=O)CCc2c(C)nn(-c3ccc(N4CCCCC4)nn3)c2C)cc1C	none
O=C(O)c1ccc2c(c1)N(Cc1ccccc1F)C(=O)c1ccccc1S2=O (stereo not drawn)	none
CCN(CC)S(=O)(=O)c1ccc(N2CCOCC2)c(NC(=O)c2[nH]c(C)c(C(C)=O)c2C)c1	697 NFkB inh 48.1 | 697 NFkB conf 45.6
O=C(Cc1ccc(-c2ccccc2)cc1)N1CCOCC1	none

Compound activity: PubChem BioAssay, several laboratories
